# Measurements: PubChem BioAssay (NCATS)
# Records with an inconclusive call do not appear. Activity calls are given as the source filed them. Unless noted, calls come from the whole dose curve; as a rule, active = well fitted curve in the direction sought with a large enough effect; inconclusive = small, poorly fitted or top-dose-only effect, or another doubt; inactive = no such curve, though single readings can be large; an effect the other way counts as inactive or inconclusive.
# Tests used:
# [1] = qHTS Assay for Lipid Storage Modulators (AID 1519; calls by dose curve); conditions: Drosophila S3 cells, BODIPY lipid droplet/cell ratio, laser cytometry, cells loaded with oleic acid
# Summary of the method: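 Cells seeded at 5,000 per well were treated with compounds over a concentration series and loaded with oleic acid (400 uM, as added). Lipid droplet fluorescence (488 nm excitation, 500-530 nm channel) was read by laser-scanning cytometry and normalized to 20 uM Triacsin C.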
# [2] = biological target: Alpha-galactosidase (Coffea arabica) (UniProt Q42656); assay: Counterscreen for Glucocerebrosidase Inhibitors: qHTS Assay for Coffee Bean alpha-Galactosidase at pH 5.9 (AID 998); conditions: coffee bean alpha-galactosidase enzyme assay; series mostly up to 76.9 µM;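 note: plate controls were uninhibited enzyme for no effect and no-enzyme basal signal for full effect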
# Chain of Alpha-galactosidase (Coffea arabica) (Q42656 whole entry, looked up): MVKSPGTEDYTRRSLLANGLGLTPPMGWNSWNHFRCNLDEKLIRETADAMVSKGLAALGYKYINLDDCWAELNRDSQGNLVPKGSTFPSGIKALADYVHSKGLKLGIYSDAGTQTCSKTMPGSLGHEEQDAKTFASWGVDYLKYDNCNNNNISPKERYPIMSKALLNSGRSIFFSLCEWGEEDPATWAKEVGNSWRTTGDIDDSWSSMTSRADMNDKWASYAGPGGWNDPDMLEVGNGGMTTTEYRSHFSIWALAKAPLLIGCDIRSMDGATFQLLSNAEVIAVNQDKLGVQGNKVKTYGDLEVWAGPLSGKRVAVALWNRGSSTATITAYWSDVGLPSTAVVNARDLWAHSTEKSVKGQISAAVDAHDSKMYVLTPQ
# Summary of the method: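 Green coffee bean enzyme (2 nM final) was incubated with compounds (0.7 nM–77 uM) and 4-methylumbelliferyl alpha-D-galactopyranoside (80 uM) in citrate buffer pH 5.9, 20 min at room temperature. High-pH stop; fluorescence 365/440 nm; AC50 from Hill fits.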
# [3] = qHTS for differential inhibitors of proliferation of Plasmodium falciparum line 7G8 (AID 1815); conditions: Plasmodium falciparum 7G8 proliferation inhibition; series mostly up to 28.7 µM;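 note: parasite growth measured after three days of incubation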; note: potency is the fitted concentration of half-maximal effect;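 for activity change, negative = inhibition: plate controls were vehicle wells for no effect and reference inhibitor wells for full effect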
# [4] = qHTS for differential inhibitors of proliferation of Plasmodium falciparum line GB4 (AID 1816); conditions: Potency: Plasmodium falciparum GB4 proliferation inhibition; series mostly up to 28.7 µM;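 note: potency is the fitted concentration of half-maximal effect; parasite growth measured after 72 h incubation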
# [5] = qHTS for differential inhibitors of proliferation of Plasmodium falciparum line 3D7 (AID 1876); note: potency is the fitted concentration of half-maximal effect; conditions: P. falciparum 3D7 proliferation inhibition; series mostly up to 28.7 µM
# [6] = qHTS for differential inhibitors of proliferation of Plasmodium falciparum line D10 (AID 1877); conditions: series mostly up to 28.7 µM;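 note: parasites grown with compound for 72 h before DNA staining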; note: potency is the fitted concentration of half-maximal effect;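 for activity change, negative = inhibition: plate controls were vehicle wells for no effect and reference inhibitor wells for full effect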
# [7] = qHTS for differential inhibitors of proliferation of Plasmodium falciparum line W2 (AID 1883); conditions: Potency: Plasmodium falciparum W2 proliferation inhibition; series mostly up to 28.7 µM;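 note: potency is the fitted concentration of half-maximal effect; parasites grown with compound for 72 h before lysis and staining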
# [8] = Cell Viability - LYMP2-026 (AID 989); conditions: LYMP2-026 lymphoblastoid cell viability, qHTS; series mostly up to 92.2 µM; note: % is set by controls: 0 for no effect and ±100 for the full control effect; nearly all actives have a fitted effect of over 50% in size
# Summary of the method: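 Human lymphoblastoid LYMP2-026 cells, 2500/well, exposed to compound 24 h at 37 C in complete medium. Viability as intracellular ATP by CellTiter-Glo luminescence; AC50 from Hill fits of qHTS concentration-response.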
# [9] = Cell Viability - LYMP1-002 - Assay at 24 hr (AID 993); conditions: LYMP1-002 lymphoblastoid cells viability; series mostly up to 92.2 µM; note: % is set by controls: 0 for no effect and ±100 for the full control effect
# Summary of the method: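 Human lymphoblastoid LYMP1-002 cells (2500/well) treated 24 h at 37 °C; viability as intracellular ATP by CellTiter-Glo luminescence. Tetraoctylammonium bromide as positive control; AC50 from Hill-equation fits of qHTS concentration-response.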
# [10] = Cell Viability - LYMP1-002 - Assay at 40 hr (AID 994); conditions: LYMP1-002 lymphoblastoid cell viability; series mostly up to 92.2 µM;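 note: 0% = DMSO only and full inhibition = 92 µM tetraoctylammonium bromide; nearly all actives have a fitted effect of over 60% in size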
# Summary of the method: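 LYMP1-002 human lymphoblastoid cells (2500/well, complete medium) were treated with compounds for 40 hr at 37 C. Intracellular ATP was measured by CellTiter-Glo luminescence, and AC50 values came from Hill-equation fits of concentration-response data; tetraoctylammonium bromide was the positive control.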
# [11] = qHTS Assay for Identification of Small Molecule Inducers of Hypoxia Response (AID 2120; active = well fitted curve in the direction sought with a large enough effect in the signal ratio, with a control signal flat, not every such curve was filed as active; the % refers to the signal ratio; note: 0% is about no effect); conditions: hypoxia response reporter cells, beta-lactamase ratio readout; series mostly up to 104 µM
# Summary of the method: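 HRE-bla ME-180 cells in Opti-MEM with 0.5% dialyzed FBS, pre-plated 4-5 h, then compound titration for 17 h at 37 degrees Celsius. CCF4 loaded 2.5 h at room temperature; 460/530 nm ratio gave %Activity and AC50 for induction.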
# [12] = biological target: Endonuclease 4 (Escherichia coli (strain K12)) (UniProt P0A6C1); assay: Counterscreen for APE1 Inhibitors: qHTS Validation Assay for Inhibitors of Endonuclease IV (AID 1708); note: % is set by controls: 0 for no effect and ±100 for the full control effect; conditions: E. coli endonuclease IV, DNA cleavage fluorescence; series mostly up to 57.1 µM
# Summary of the method: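 Concentration-response counterscreen run identically to the APE1 assay: 15 min room-temperature preincubation of 2 nM enzyme with compound, reaction started with 50 nM quenched abasic DNA, progress taken from kinetic fluorescence.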
# [13] = biological target: DNA repair nuclease/redox regulator APEX1 (Homo sapiens) (UniProt P27695); assay: qHTS Validation Assay for Inhibitors of the Human Apurinic/apyrimidinic Endonuclease 1 (APE1) (AID 1705;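 note: TAMRA fluorescence gain over two minutes as APE1 cuts a quenched THF abasic duplex; % is set by controls: 0 for no effect and ±100 for the full control effect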); conditions: purified APE1 endonuclease activity, fluorescence, titration; series mostly up to 57.1 µM
# Chain of DNA repair nuclease/redox regulator APEX1 (Homo sapiens) (P27695 whole entry, looked up): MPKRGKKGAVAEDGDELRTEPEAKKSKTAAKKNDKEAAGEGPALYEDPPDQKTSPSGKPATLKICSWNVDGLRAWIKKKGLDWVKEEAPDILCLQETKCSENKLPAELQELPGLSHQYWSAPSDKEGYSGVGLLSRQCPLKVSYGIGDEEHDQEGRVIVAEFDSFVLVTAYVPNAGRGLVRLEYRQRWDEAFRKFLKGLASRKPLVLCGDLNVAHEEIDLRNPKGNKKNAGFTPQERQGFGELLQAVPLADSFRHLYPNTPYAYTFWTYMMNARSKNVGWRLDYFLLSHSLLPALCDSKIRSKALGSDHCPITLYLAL
# Summary of the method: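 qHTS, 1536-well. APE1 + cpd 15 min RT → 50 nM TAMRA/BHQ-2 THF-abasic dsDNA substrate → kinetic fluorescence, 3 reads/60 s; delta(read3−read1) = reaction progress. No-enzyme buffer = negative control.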
# [14] = Counterscreen for APE1 Inhibitors: Fluorescent Dye Displacement Validation Assay (AID 1707); conditions: fluorescent dye displacement from DNA; series mostly up to 57.1 µM;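 note: plate controls were ThO with dsDNA and no compound for no effect and ThO without dsDNA for full effect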
# Summary of the method: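 Assay buffer: Tris-HCl pH7.5 with 50mM NaCl, 2 mM MgCl2, 0.01% Tween-20. Dye 250 nM, duplex 50 nM final. Readout: decrease in ThO endpoint fluorescence, 480 nm excitation, 540 nm emission.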
# [15] = qHTS for differential inhibitors of proliferation of Plasmodium falciparum line Dd2 (AID 1882); conditions: Potency: Plasmodium falciparum Dd2 proliferation inhibition; series mostly up to 28.7 µM; note: nearly all actives have a fitted effect of over 65% in size; note: potency is the fitted concentration of half-maximal effect;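 for activity change, negative = inhibition: plate controls were DMSO vehicle for no effect and 0.29 µM artemisinin for full effect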
# Summary of the method: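 Dd2-infected erythrocytes (0.3% parasitemia, 2.5% hematocrit final) incubated with compound 72 h at 37 C, 5% CO2; lysed with saponin/Triton buffer containing SYBR Green I, incubated overnight in the dark, then read by fluorescence (485/535 nm). Normalized to 0.29 uM artemisinin and DMSO.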
# [16] = biological target: Ferritin light chain (Equus caballus) (UniProt P02791); assay: qHTS Validation Assay for Identification of Novel General Anesthetics (AID 2323); conditions: horse apoferritin, anesthetic-site fluorescent probe displacement; series mostly up to 76.9 µM; note: % is set by controls: 0 for no effect and ±100 for the full control effect
# Chain of Ferritin light chain (Equus caballus) (P02791 2-175 limits assumed): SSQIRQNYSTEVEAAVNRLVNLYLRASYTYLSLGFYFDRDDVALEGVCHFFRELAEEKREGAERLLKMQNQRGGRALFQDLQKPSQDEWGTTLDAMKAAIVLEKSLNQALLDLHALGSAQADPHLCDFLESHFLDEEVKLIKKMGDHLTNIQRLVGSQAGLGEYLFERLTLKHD
# Summary of the method: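 Fluorescence at 535 nm (excitation 380 nm) reported loss of 1-AMA binding to horse-spleen apoferritin (10 uM) in PBS with 50% saturated 1-aminoanthracene, after 10 min room-temperature incubation with compound; values from Hill fits of normalized response.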
# [17] = biological target: alpha-glucosidase (Oryza sativa, rice) (UniProt Q653V4); assay: Counterscreen for Glucocerebrosidase Inhibitors: qHTS Assay for Rice alpha-Glucosidase at pH 5.0 (AID 997); conditions: rice alpha-glucosidase enzyme activity; series mostly up to 76.9 µM;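 note: 0% = full activity with enzyme and -100% = basal without enzyme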
# Summary of the method: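 Rice alpha-glucosidase (4 nM final) with 400 uM 4-methylumbelliferyl-alpha-D-glucopyranoside in citrate buffer pH 5.0, 20 min at room temperature, stopped at pH 10; fluorescence 365/440 nm, compounds 0.7 nM–77 uM, AC50 from Hill fits.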
# [18] = qHTS for differential inhibitors of proliferation of Plasmodium falciparum line HB3 (AID 1886); conditions: Potency: Plasmodium falciparum HB3 proliferation inhibition; series mostly up to 28.7 µM;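 note: potency is the fitted concentration of half-maximal effect; parasites grown with compound for 72 h before SYBR Green readout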
smiles,measurement,setting,value
O=P1(NCCCl)OCCCN1CCCl (stereo not drawn),"activity change, negative = inhibition",[1]; at 25.7 µM (top of the series),-0.105% (inactive)
same,max response,[1]; measured here: cell count channel max response,-5.65%
same,max response,[1]; measured here: lipid channel max response,-6.2%
Cc1nc2n(c(=O)c1CCN1CCC(c3noc4cc(F)ccc34)CC1)CCCC2,outcome,[2],inactive
same,Potency,[3],11.2 µM (active)
same,Potency,[4],11.2 µM (active)
same,Potency,[5],12.6 µM (active)
same,Potency,[6],10 µM (active)
same,Potency,[7],10 µM (active)
CN(C)C(=O)C(CCN1CCC(O)(c2ccc(Cl)cc2)CC1)(c1ccccc1)c1ccccc1,outcome,[2],inactive
CC(C)NCC(O)COc1cccc2[nH]ccc12 (stereo not drawn),outcome,[2],inactive
COc1cc(Cc2cnc(N)nc2N)cc(OC)c1OC,outcome,[2],inactive
CCCC(CCC)C(=O)O,outcome,[2],inactive
NC12CC3CC(CC(C3)C1)C2,outcome,[2],inactive
c1ccc2c(c1)Nc1ccccc1S2,outcome,[8],inactive
same,Potency,[9],inactive
same,Potency,[10],inactive
same,outcome,[11],inactive
COc1cc2c(c(OC)c1OC)-c1ccc(OC)c(=O)cc1[C@@H](NC(C)=O)CC2,outcome,[2],inactive
same,outcome,[12],inactive
same,Potency,[3],11.2 µM (active)
same,Potency,[5],10 µM (active)
same,Potency,[7],11.2 µM (active)
COc1ccc(Cc2nccc3cc(OC)c(OC)cc23)cc1OC,outcome,[2],inactive
same,outcome,[13],inactive
same,Potency,[14],inactive
same,Potency,[3],inactive
same,Potency,[15],inactive
same,outcome,[16],inactive
CNCCC(Oc1ccc(C(F)(F)F)cc1)c1ccccc1 (stereo not drawn),outcome,[13],inactive
same,Potency,[6],10 µM (active)
same,Potency,[7],2.24 µM (active)
CN1C[C@H](CNC(=O)OCc2ccccc2)C[C@@H]2c3cccc4c3c(cn4C)C[C@H]21,outcome,[17],inactive
same,outcome,[2],inactive
same,outcome,[13],inactive
same,Potency,[14],inactive
same,Potency,[3],5.01 µM (active)
same,Potency,[4],7.08 µM (active)
same,Potency,[5],2.51 µM (active)
same,Potency,[6],11.2 µM (active)
same,Potency,[15],10 µM (active)
same,Potency,[7],3.98 µM (active)
same,Potency,[18],11.2 µM (active)
same,outcome,[16],inactive
CC1(C)NC(=O)N(c2ccc([N+](=O)[O-])c(C(F)(F)F)c2)C1=O,outcome,[2],inactive
CCCN1CCC[C@@H]2Cc3[nH]ncc3C[C@H]21,outcome,[17],inactive
same,outcome,[2],inactive
OCCN1CCN(CCCN2c3ccccc3Sc3ccc(C(F)(F)F)cc32)CC1,outcome,[2],inactive
same,Potency,[3],2.82 µM (active)
same,Potency,[4],2.51 µM (active)
same,Potency,[5],2.51 µM (active)
same,Potency,[6],10 µM (active)
same,Potency,[15],10 µM (active)
same,Potency,[7],1.41 µM (active)
same,Potency,[18],4.47 µM (active)
same,outcome,[16],inactive
CN(C)CCC=C1c2ccccc2CCc2ccccc21,outcome,[2],inactive
same,Potency,[3],10 µM (active)
same,Potency,[4],7.94 µM (active)
same,Potency,[6],8.91 µM (active)
same,Potency,[7],3.16 µM (active)
same,Potency,[18],14.1 µM (active)
CC(COc1ccccc1)N(CCCl)Cc1ccccc1 (stereo not drawn),Potency,[3],7.94 µM (active)
same,Potency,[7],2.51 µM (active)
Cc1oncc1C(=O)Nc1ccc(C(F)(F)F)cc1,outcome,[2],inactive
COC[C@H]1OC(=O)c2coc3c2[C@@]1(C)C1=C(C3=O)C2CCC(=O)[C@@]2(C)C[C@H]1OC(C)=O (stereo partly drawn),outcome,[13],inactive
same,Potency,[14],inactive
same,Potency,[5],12.6 µM (active)
same,Potency,[6],inactive
same,Potency,[15],11.2 µM (active)
same,Potency,[7],11.2 µM (active)
same,outcome,[16],inactive
Cc1cnc(C(=O)NCCc2ccc(S(=O)(=O)NC(=O)NC3CCCCC3)cc2)cn1,outcome,[2],inactive
C[C@]12C/C(=C/O)C(=O)C[C@@H]1CC[C@@H]1[C@@H]2CC[C@@]2(C)[C@H]1CC[C@]2(C)O,outcome,[11],inactive
CC[N+](CC)(CC)CC,outcome,[2],inactive
same,outcome,[13],inactive
same,Potency,[14],inactive
same,Potency,[5],11.2 µM (active)
same,Potency,[6],11.2 µM (active)
same,Potency,[15],inactive
same,outcome,[16],inactive
O=c1[nH]cc(F)c(=O)[nH]1,outcome,[2],inactive
same,Potency,[3],7.08 µM (active)
same,Potency,[4],7.94 µM (active)
same,Potency,[5],4.47 µM (active)
same,Potency,[6],4.47 µM (active)
same,Potency,[7],7.94 µM (active)
same,Potency,[18],5.01 µM (active)
